According to PubChem BioAssay AID493014 (National Center for Advancing Translational Sciences (NCATS), 2011):
Screen size: about 340,000 compounds; about 170 (0.05%) were called active. Not shown: some 26% with an inconclusive outcome. The call rests on the fitted dose curve; in most records, active means well fitted inhibition curve with a large enough effect in the signal ratio, with a control signal flat (not every such curve was filed as active); inconclusive means small, poorly fitted or top-dose-only effect, or effect the other way, or a change in a side signal; inactive means flat fitted curve, though single readings scatter; the % refers to the signal ratio. Many of the other results were omitted from the sample, so actives are more common in it than they were.

assay: qHTS Assay to Find Inhibitors of Chronic Active B-Cell Receptor Signaling; conditions: ABC-DLBCL IkBa-CBG/CBR reporter, luminescence ratio, 4 h; series mostly up to 46.1 µM; activity change, negative = inhibition: at the top concentration;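 on activity change, negative = inhibition: plate controls were basal doxycycline-induced cells for no effect and cells given 10 µM MG132 for full effect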
Text: NIH Molecular Libraries Probe Production Network [MLPCN] NIH Chemical Genomics Center [NCGC] MLPCN Grant: 1 R03 DA031086-01A1 PI Name: Dr. R. Eric Davis NCGC Assay Overview: Diffuse large B-cell lymphoma (DLBCL) is the most common category of non-Hodgkin lymphoma, with ~20,000 new cases per year in the United States. DLBCL should be regarded as a collection of different neoplasms. Microarray gene expression analysis has defined two principal types of DLBCL, named for their similarity to normal B cell stages or activation states: a germinal center B-cell (GCB) type, and an activated B-cell (ABC) type. In ABC-DLBCL, a constitutive high-level activity of the NF-kappaB family of transcription factors has been observed (1) and NF-kappaB target genes are more highly expressed in ABC primary tumors than in GCB tumors. Functional studies have shown a constitutive high-level activity of the IkappaB (inhibitor of kappa-B) kinase (IKK) complex. […] Further analysis of DLBCL primary tumors for NF-kappaB target gene expression imply that although CARD11 is required for constitutive IKK activity in all ABC-DLBCL lines, mutations in CARD11 may be the root cause of IKK activation only in lines or tumors with such mutations. In other words, CARD11 mutations may explain NF-kappaB activation in only 10% of ABC-DLBCL cases. […] This process has been termed 'chronic active BCR signaling' (CABS). The goal of this screen is to find small-molecule inhibitors of the CABS pathway found in ABC-DLBCL lines using a cell-based assay that measures IkappaBalpa stability, which has already been extensively validated in the OCI-Ly3 line (PubChem AID:445; REF: 4). […] The assay uses green (CBG68) and red (CBR) emitting beetle luciferases [Chroma-GloTM developed by Promega Corp.] where the green luciferase is fused to IkappaBalpha and the red luciferase is present in its native state. Both luciferase genes are stably present in the TMD8 human ABC DLBCL cell line, but their expression is under the control of tetracycline-inducible promoters. Following the addition of doxycycline to induce expression of the luciferases, the green luminescence in control cultures rises only slowly because the CBG fusion partner IkappaBalpha is targeted by IKK activity for rapid degradation. In contrast, green luminescence rises rapidly in the presence of proteasome inhibitors or IKK inhibitors. The rise in red luminescence of CBR is not affected by proteasome or IKK inhibitors, and serves as normalization for cell number and nonspecific effects. Compounds were screened as a concentration-titration series that ranged from 46 uM to 3 nM.
NCGC Assay Protocol Summary: Cells were seeded in 1536-well plates at 5000 cells/4uL in IMDM medium containing 0.5% FBS, w/o phenol red, 1% penicillin/streptomycin. Then, 23 nL of compounds or DMSO were delivered to each well using a pin tool. One uL 20ng/ml doxycycline was then dispensed into white solid 1536-well plates and the plates were incubated at 37C/5% C02 in a cell incubator for 4 hrs. Then 4 uL luminescent substrate mix (in-house prepared: 150 mM Tris-Cl, pH 7.6, 3 mM MgCl2, 1% Triton X-100, 5 mM DTT, 0.2 mM CoA, 0.15 mM ATP, 5 mM D-luciferin, final concentrations) was added to each well. The plate was incubated at r.t. for 10-15 min. The plates were measured on a ViewLux plate reader for green luminescence (540/20 nm filter) and red luminescence (618/8 nm filter). The green and red luminescent signals were corrected for red and green luminescence filter overlap using previously determined filter calibration constants (determined using the procedure outlined in the Promega Technical Manual; REF 4). The %Activity was determined from the ratio of corrected green/red luminescent values. MG132 were used as control. […] Red luminescent %Activity was normalized to the difference between red luminesence in basal cells (0%Activity) and zero luminescence (-100% Activity). […]
Potency means the concentration at half of the fitted maximal effect.

Activity change, negative = inhibition, inactive:
C=C(C)CNc1cc(S(=O)(=O)N2CCOCC2)ccc1Oc1ccccc1 5.13%
O=C(COC(=O)c1c(Cl)cccc1Cl)Nc1cccc(S(=O)(=O)NC2=NCCCCC2)c1 -10.1%
COc1ccc(N2CCN(C(=O)COC(=O)c3cccc(S(=O)(=O)Nc4ccccc4OC)c3)CC2)cc1 -0.343%
COc1ccc(NS(=O)(=O)c2ccc3oc(SCC(N)=O)nc3c2)cc1 -8.77%
Cc1cc(C)cc(OCC(=O)Nc2ccc(N3CCOCC3)cc2N2CCOCC2)c1 -5.71%
O=C(CNC(=O)c1ccco1)NNC(=O)c1ccc(Br)cc1 5.31%
CCC(CC)COC(=O)C1=C(C)NC(=O)NC1c1ccc([N+](=O)[O-])cc1 (centres undefined) -8.44%
O=C(NCCC(=O)N1O[C@@H]2C=C[C@H]1C2)OCC1c2ccccc2-c2ccccc21 4.42%
COc1ccc(NC(=O)c2cnc(NS(=O)(=O)c3ccccc3)nc2)cc1 0.171%
C#CCOCCOCCOCCNc1nc(N2CCN(C(=O)[C@H](CO)n3cc([C@@H](N)C(C)C)nn3)CC2)nc(N2CCN(C(=O)[C@H](CCC(=O)O)n3cc([C@@H](N)[C@H](C)CC)nn3)CC2)n1 -0.657%
CNS(=O)(=O)c1cccc(C(=O)OCCCC(=O)c2ccccc2)c1 -4.27%
CC(C)(C)OC(=O)C[C@@H]1C/C=C\C[C@@H](CC(=O)N(CCO)Cc2ccccc2)C(=O)N[C@H](Cc2ccccc2)COC1=O 0.431%
Cc1c(O)c(C)c2c(c1O)C(=O)C[C@@H](c1ccccc1)O2 12.1%
CN(C(=O)c1cccc(NC(=O)C2CCN(C(=O)OC(C)(C)C)CC2)c1)C1CCC1 -17.4%
O=C(c1ccc(S(=O)(=O)NCc2ccco2)cc1)N1CCN(c2ccccc2)CC1 0.277%
CC(C)(C)OC(=O)C[C@@H]1C/C=C\C[C@@H](CC(=O)N[C@H](CO)Cc2ccccc2)C(=O)NCCOC1=O -1.38%
COc1ccc(S(=O)(=O)N(C)C[C@H]2Oc3c(NC(=O)Nc4ccc5c(c4)OCO5)cccc3C(=O)N([C@H](C)CO)C[C@@H]2C)cc1 -0.56%
Cc1cccc(C)c1NC(=O)COC(=O)c1c(C)nn(-c2ccccc2)c1C -0.466%
CCN1C(=O)[C@@H]2[C@@H](c3ccc(-c4ccccc4)cc3)N3CCCC[C@@]3(C(=O)OC)[C@@H]2C1=O -13.7%
Cc1ccc(S(=O)(=O)N(C)C)cc1NC(=O)CN1c2cccc3cccc(c23)S1(=O)=O -4.26%
COc1ccc(/C=N/Nc2cc(N3CCOCC3)nc(C)n2)c(OC)c1 -11.7%
Cc1ccc(-n2ncc(C(=O)NC3CC3)c2C2CCN(C(=O)OC(C)(C)C)CC2)c(C)c1 5.88%
COC(=O)[C@H](Cc1ccccc1)NC(=O)Nc1ccc(OC)cc1 3.98%
CC(C)n1ncc2c(C(=O)Nc3ccc(CC#N)cc3)cc(C3CC3)nc21 -0.329%
Cc1ccc(N2C(=O)N3[C@@H]4c5ccccc5OC[C@@H]4[C@@H](c4ccccc4)[C@@]3(C)C2=O)cc1 0.331%
COc1ccc(CN2C(CC(=O)Nc3cccnc3)c3ccc(C(F)(F)F)cc3S2(=O)=O)cc1 (centres undefined) -7.67%
COc1cccc(N2CCN(CC(=O)Nc3ccnn3C3CCCC3)CC2)c1 -0.74%
Cc1ccc(NC(=O)c2cccc(S(=O)(=O)N3CCCc4ccccc43)c2)nc1 12.1%
CN(c1ccccc1)S(=O)(=O)c1cc(C(=O)N2CCN(c3ncccn3)CC2)ccc1Cl 3.2%
COc1cc(C(=O)NCc2ccncc2)cc(Br)c1OCc1ccccc1 5.05%
CN1C(=O)[C@H]2[C@@H](/C=C/c3ccccc3)N3C(=O)CN(Cc4ccc(-c5ccccc5)cc4)C(=O)[C@@]3(C)[C@H]2C1=O 1.78%
COC1=C(N2CCOCC2)C(=O)c2ccccc2C1=O 0.0293%
CSCCC1NC(=O)N(CC(=O)Nc2cccc(S(=O)(=O)N3CCCCCC3)c2)C1=O (centres undefined) -1.39%
CC(C)(C)OC(=O)C[C@@H]1C/C=C\C[C@@H](CC(=O)N[C@@H](CO)Cc2ccccc2)C(=O)N2CCC[C@H]2COC1=O -1.12%
CC(C)(C)OC(=O)C[C@@H]1C/C=C\C[C@@H](CC(=O)NCCO)C(=O)N[C@H](Cc2c[nH]c3ccccc23)COC1=O -1.8%
Cc1ccc(S(=O)(=O)N2CCN(C(=O)Cn3c(=O)cnc4ccccc43)CC2)c(C)c1 -0.195%
COc1ccc(-c2nc3c(s2)CCc2onc(-c4ccc(OC)cc4)c2-3)cc1 2.16%
Cc1cc(Cl)c2oc(C(=O)N(C)C(C)c3ccccn3)c(C)c2c1 (centres undefined) 0.284%
COc1ccc(/C=C(\C#N)C(=O)NCCCn2ccnc2)cc1 0.0871%
Cn1c2cc(B(O)O)sc2c2cnn(Cc3ccccc3F)c(=O)c21 25.8%
CC(=O)c1c(C)[nH]c(C(=O)COC(=O)c2cccs2)c1C -2.67%
COc1cc(OC)cc(-c2c(-c3ccc(F)cc3)c3cc(-c4ccc5cc[nH]c5c4)ccc3n2C)c1 8.48%
CC(C)N(Cc1nnc(-c2ccccc2Br)o1)C(=O)c1cc(Cl)nc2ccccc12 -1.67%
Cc1ccc(CC(=O)Nc2ccc(S(=O)(=O)N3CCOCC3)cc2)cc1C -2.28%
Cc1ccc(NC(=O)CCC(=O)N2CCC(c3ccccc3)=N2)cc1S(=O)(=O)N1CCCCC1 6.15%
COc1cc(OC)cc(C(=O)N[C@H](C(=O)NNC(=O)c2ccc(Br)cc2)C(C)C)c1 -0.119%
C=CC[C@H](CC(=O)NCCO)C(=O)N[C@@H](COC(=O)[C@@H](CC=C)Cc1ccc(F)cc1)Cc1c[nH]c2ccccc12 -0.684%
COc1ccc(C2CC(=O)Nc3cc(C)c(C)cc32)c(OC)c1OC (centres undefined) -9.44%
CSCCC(NC(=O)c1ccccc1)C(=O)N1CCN(Cc2ccc(Cl)cc2)CC1 (centres undefined) -5.22%
CC1CCN(c2ccc(-c3ccc(NC(=O)c4ccco4)cc3)nn2)CC1 9.68%
CCOC(=O)[C@@H]1[C@H]2COc3ccc(Br)cc3[C@H]2N2C(=O)N(c3ccc(C)cc3)C(=O)[C@@]12C -0.0599%
COc1ccc(-c2csc3ncnc(N4CCN(S(=O)(=O)c5cccc(F)c5)CC4)c23)cc1 -14.3%
CCOC(=O)C1CCN(C(=O)CN2C(=O)NC(C)(c3ccc4cc(OC)ccc4c3)C2=O)CC1 (centres undefined) -1.79%
CCCCC/C=C/C1=CC(=O)C[C@H](c2ccc(Cl)cc2)C1 7.14%
COc1ccc(-c2c(C#Cc3ccsc3)c3cc(-c4ccc(CN5CCOCC5)cc4)ccc3n2C)cc1 3.39%
CSCc1nnc(NC(=O)c2ccc(S(=O)(=O)N3CCCCC3C)cc2)o1 (centres undefined) 3.95%
CCN1C(=O)[C@@H]2[C@@H](c3ccc(-c4cccc(Cl)c4)cc3)N3CCC[C@@]3(C(=O)OC)[C@@H]2C1=O 0.439%
CC(C)(C)OC(=O)C[C@@H]1C/C=C\C[C@@H](CC(=O)N[C@H](CO)Cc2ccccc2)C(=O)NC[C@@H](c2ccccc2)OC1=O 1.85%

Potency, active:
COc1ccc(NC(=O)c2sc(N)nc2-c2ccccc2)cc1 12.6 µM
